Assay outcomes: PubChem BioAssay, several laboratories
Only some compounds are listed: those with a hit (about 4.5% of all), similar ones and a draw of the others.
tim10-1 inh: growth inhibitors of tim10-1 mutant yeast; S. cerevisiae tim10-1 ts strain growth, BacTiter-Glo, 24 h; 2.2% of 330,000 active; inhibition, % at 20 µM;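 active = inhibition of at least 40%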;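 note: mutant grown at 25 °C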
SKKanGAS inh: SKKanGAS growth inhibition. 1.3% of 300,000 active. inhibition, % at 7.5 µM. S. pyogenes SKKanGAS, kanamycin growth, BacTiter-Glo, 6 h;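 active = mean replicate score, as percent of positive control median, at least 50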;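 note: strain carries kanamycin resistance gene driven by streptokinase promoter and grows in 40 µg/ml kanamycin; loss of luminescence reflects streptokinase promoter inhibition or plain growth inhibition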
NALP3 yeast inh: NALP3 inhibition in yeast | Yeast reconstituted NLRP3/ASC/caspase-1, beta-gal luminescence, 24 h | inhibition, % at 10 µM | 0.39% of 330,000 active | AID 2825;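 active = inhibition of 50% or more; inactive = inhibition below 50%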
TIM10 inh: inhibits growth of TIM10 yeast strain; S. cerevisiae TIM10 strain growth, BacTiter-Glo luminescence, 24 h; inhibition, % at 10 µM; 1.4% of 330,000 active; AID 463195;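 active = inhibition of 40% or more at the single tested concentration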;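 note: wild-type TIM10 isogenic control strain grown at permissive 25 °C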
PfHsp90 set2: inhibits growth of yeast expressing Plasmodium falciparum Hsp90 | S. cerevisiae expressing PfHsp90, BacTiter-Glo ATP, 48 h; yeast lacking PDR1 and PDR3 efflux regulators | inhibition, % at 9.4 µM | AID 504621 | 0.32% of 310,000 active;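 active = every replicate shows inhibition above about 80%, whatever the replicate mean, limit read from the data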
tim23-1 inh: tim23-1 yeast growth inhibition | 1.3% of 330,000 active | S. cerevisiae tim23-1 growth, BacTiter-Glo luminescence, 24 h | inhibition, % at 20 µM | AID 463212;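 active = growth inhibition of the mutant yeast at or above 50%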;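 note: temperature-sensitive mutant grown at 25 °C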
Numbers stand for hits; n = inactive; x = no result shown.

SMILES	tim10-1 inh	SKKanGAS inh	NALP3 yeast inh	TIM10 inh	PfHsp90 set2	tim23-1 inh
COC(=O)[C@@H]1CCCN1C(=O)c1ccc(OC2CCN(Cc3ccccn3)CC2)cc1	n	n	n	n	n	n
Cc1ccc(-c2nn(CCC(=O)O)cc2/C=C\C(=O)c2ccc(Br)cc2)cc1	n	73.4	n	n	n	n
COc1ccc(-n2cc(-c3ccccc3)[n+]3c2CCCCC3)cc1	n	n	n	n	n	n
c1cc2cc(-c3c(-c4ccc5c(c4)OCO5)noc3-c3ccsc3)ccc2[nH]1	n	n	n	n	n	n
O=C(Nc1cccc(-c2csc(Nc3ccc(Cl)cc3)n2)c1)c1ccccc1	n	91.4	n	n	n	n
Cc1cccc(OCC(=O)Nc2ccccc2N2CCCCC2)c1C	n	70	n	n	n	n
Cc1ccc(C(=O)NC(C(=O)OCc2cn3cc(Cl)ccc3n2)C(C)C)cc1 (stereo not given)	n	x	n	n	n	n
CCc1nonc1NC(=O)c1oc2ccc(F)cc2c1C	n	n	n	n	n	n
Cc1ccc(N/N=C(\C#N)C(N)=S)c(C)c1	x	60	x	x	101	x
O=C(C[n+]1cnn(CC(=O)c2ccc(Cl)cc2Cl)c1)c1ccc([N+](=O)[O-])cc1	x	93	x	x	n	x
CON=C(C(=O)NC1C(=O)N2C(C(=O)O)=C(CSc3nc(=O)c(=O)[nH]n3C)CSC12)c1csc(N)n1 (stereo not given)	x	x	x	x	n	x
Cc1cccc(C(=O)NC(=S)NNC(=O)c2cccs2)c1	n	51.2	n	n	n	n
COc1cc(CCC(=O)NNC(=O)c2ccc(Cl)cc2)cc(OC)c1OC	n	n	n	n	n	n
CC(C)(C)c1ccc(C(=O)NC(=S)NNC(=O)c2cccs2)cc1	x	103.7	x	x	n	x
C[C@H](CO)N1C[C@H](C)[C@@H](CN(C)S(C)(=O)=O)Oc2ccc(NS(=O)(=O)c3cn(C)cn3)cc2C1=O	n	x	n	n	n	n
C#CCOCCOCCOCCNc1nc(N2CCN(C(=O)[C@H]([C@@H](C)CC)n3cc([C@@H](N)Cc4ccc(O)cc4)nn3)CC2)nc(N2CCN(C(=O)[C@H](CCCCN)n3cc([C@@H](N)CC(C)C)nn3)CC2)n1	n	n	n	n	x	n
CC(=O)OCC1=C(C(=O)O)N2C(=O)C(NC(=O)c3ccc(F)cc3)C2SC1 (stereo not given)	n	90.3	n	n	n	n
CN(C)CCN(C(=O)c1ccc2ccccc2c1)c1nc2cc3c(cc2s1)OCCO3	n	n	n	n	n	n
O=C(Nc1cccc(NC(=O)c2ccco2)n1)c1ccco1	n	n	n	n	n	n
CC1CCCCC1NC(=O)CCn1ccc2cc(S(=O)(=O)N3CCCC3)ccc21 (stereo not given)	n	50	n	n	n	n
O=C(O)c1ccc(Cn2cnc3c(=O)[nH]cnc32)cc1	x	x	x	x	n	x
O=C(NC(=S)NNC(=O)c1cccs1)c1ccco1	n	61.2	n	n	x	n
CC(C)Nc1nc(NC(C)C)nc(N(C)N)n1	n	56	n	n	n	n
O=C(Nc1ccncc1)c1cc(-c2ccccn2)nc2ccccc12	n	n	n	n	n	n
COc1ccc(NC(=O)C2CCCN2S(=O)(=O)c2cccc3cccnc23)c(OC)c1 (stereo not given)	n	n	n	n	102	n
SMILES	tim10-1 inh	SKKanGAS inh	NALP3 yeast inh	TIM10 inh	PfHsp90 set2	tim23-1 inh
Cc1ccc(/C=C/C(=O)Nc2sc(C)c(C)c2C(=O)OC(C)C)o1	n	n	n	n	n	n
O=C(COC(=O)c1cc(Cl)ccc1O)c1ccc2c(c1)OCO2	n	n	n	n	x	n
O=[N+]([O-])c1ccc(O)c(C=Nc2ccc3c(c2)OCO3)c1	n	n	n	n	n	n
COc1ccc(-c2n[nH]c(C)c2-c2cc(OC)ccc2O)cc1	n	n	n	n	n	n
COc1ccc(/C=N/Nc2ccc([N+](=O)[O-])cc2)cc1O	n	n	n	n	n	n
Cc1sc2ncnc(N3CCC(C(=O)NCC(=O)Nc4ccc(F)c(F)c4)CC3)c2c1C	n	53	n	n	n	n
COc1ccc(NC(=O)CSc2nc(O)cc(=O)n2C)cc1	n	n	n	n	n	n
COc1ccc(NC(=O)CSc2nc(O)cc(=O)n2-c2ccccc2)cc1	n	88	n	n	n	n
CC(=O)OCC1=C(C(=O)O)N2C(=O)[C@@H](NC(=O)CSc3ccncc3)[C@H]2SC1	n	x	n	n	n	n
N=C1/C(=C/c2cccs2)C(=O)N=C2SN=C(SCc3ccccc3)N12	n	81	n	n	n	n
CC(C)n1cnc2cc(NC(=O)c3ccco3)ccc21	n	n	n	n	n	n
COc1ccccc1C(=O)NNC(=S)NC(=O)c1ccco1	n	65	n	n	104	n
CC(C(=O)NC1C(=O)N2C(C(=O)O)=C(CSc3nnnn3C)CSC12)n1cc(Br)cn1 (stereo not given)	n	97	n	n	n	n
Cc1sc(NC(=O)c2ccco2)c(C(c2cccnc2)N2CCC(C)CC2)c1C (stereo not given)	n	n	n	n	92	n
CCOC(=O)CNC(=O)CSc1nc2cccnc2n1C1CCCCC1	n	n	n	n	n	n
Cc1[nH]n(-c2ccccc2)c(=O)c1/C=N/N(c1ccccc1)c1ccccc1	n	78	n	n	n	n
Cc1cccc(CSc2nc(N)c(C#N)c(-c3cccs3)c2C#N)c1	n	59	n	n	n	n
COC(=O)[C@]1(C)N[C@H](CN(C)S(=O)(=O)c2ccc(OC(F)(F)F)cc2)[C@@H]2C(=O)N(Cc3ccccc3)C(=O)[C@@H]21	n	x	n	n	n	n
Cc1ccc(C)c(NC(=S)N2CCC(NC(=O)c3cccc(F)c3)CC2)c1	n	n	n	n	n	n
CC[C@@H](C)[C@H](NC(=O)OCc1ccccc1)c1nnc([C@@H](NC(=O)OCc2ccccc2)[C@@H](C)CC)o1	n	n	n	n	n	n
Cc1ccccc1Oc1cc(-n2ncc(Cl)c(Cl)c2=O)ncn1	x	x	x	x	97	x
CCOC(=O)/C(=C\c1cccnc1)C(=O)c1cc(C(C)=O)c(Nc2ccccc2)s1	n	n	n	n	103	n
COc1ccccc1CNC(=O)c1ccc(-c2ccccc2Cl)o1	n	52	n	n	n	n
CCN1CCN(C(c2cccnc2)c2c(NC(=O)c3ccco3)sc(C)c2C)CC1 (stereo not given)	n	x	n	n	n	n
O=C(/C=C/c1cccs1)NC(=S)Nc1ccc(S(=O)(=O)Nc2ccccc2C(F)(F)F)cc1	n	59.3	n	n	n	n
Cc1cccc(C)c1NC(=S)N/N=C/c1ccc(OCCC(C)C)cc1	n	67	n	n	x	n
COC(=O)c1c(NC(NC(=O)C(C)(C)C)C(Cl)(Cl)Cl)sc2c1CCC2 (stereo not given)	n	59	n	n	n	n
CCCn1c(=O)c(C(=O)Nc2ncccc2C)c(O)c2ccccc21	n	55	n	n	n	n
CCN1C/C(=C/c2cccc([N+](=O)[O-])c2)C(=O)/C(=C/c2cccc([N+](=O)[O-])c2)C1	x	x	x	x	101.9	x
